Measurements from ChEMBL document CHEMBL4513216, “Probing the Open Global Health Chemical Diversity Library for Multistage-Active Starting Points for Next-Generation Antimalarials” (ACS Infect Dis, 2020).
In all, about 68,000 compounds went through this assay and about 2,700 (4%) showed an effect of 50% or more. The sample holds strong results, similar compounds and a random draw of the others, so the mix is not that of the screen.

system: Plasmodium berghei; experiment: Screen against P. berghei liver stage (PbLuc), transformed with Luciferase, at 2uM; type: functional, HepG2; details: tested at 2 uM

**Q.** Which INHIBITION does the source give for `COc1ccc(CNC(=O)N2CCN(C)[C@@H]3CS(=O)(=O)C[C@@H]32)cc1` here?
**A.** -47.18%

**Q.** For `O=c1[nH]c(NCCCO)nc2c1C1(CCCC1)Cc1ccccc1-2`, which INHIBITION is on record?
**A.** 43.82%

**Q.** `CCCNC(c1ccc(F)cc1)c1cccnc1` (stereo unspecified) was tested. Which INHIBITION did it give?
**A.** 26.18%

**Q.** How did the INHIBITION turn out when `O=C(CSCC1CC1)N1CCCC2(CCC(=O)N(CC3CC3)C2)C1` (stereo unspecified) was run?
**A.** 1.42%

**Q.** For `CNC(=O)[C@@H]1COC[C@H]2CN(C(=O)c3ccc(OC)cc3)C[C@H]21`, which INHIBITION is on record?
**A.** 51.36%

**Q.** Which INHIBITION does the source give for `CCN1CCCC(O)(CNCc2ccc3c(c2)OCO3)C1` (stereo unspecified) here?
**A.** 35.84%

**Q.** Which INHIBITION does the source give for `Cc1ccc(C)c(CC(=O)NC2CCC(N3C(=O)CCC3=O)CC2)c1` (stereo unspecified) here?
**A.** -37.65%

**Q.** For `Cc1ccccc1NC(=O)N1CCN(Cc2noc(C3CC3)n2)CC1`, which INHIBITION is on record?
**A.** 71.93%

**Q.** How did the INHIBITION turn out when `Cc1ccncc1CN1CCOCC1c1[nH]ncc1C` (stereo unspecified) was run?
**A.** 5.01%

**Q.** With `CN1CCC(Oc2ccc(NC(=O)c3ccccc3Br)cc2)CC1` as the molecule, how does the INHIBITION read?
**A.** 16.64%

**Q.** With `CS(=O)(=O)c1cc(Cl)cnc1C1CCN(C(=O)C2CCOCC2)CC1` as the molecule, how does the INHIBITION read?
**A.** -33.32%

**Q.** `C/C(=C\c1ccccc1)CN1CCCC(c2nnc3n2CCNCC3)C1` (stereo unspecified) was tested. Which INHIBITION did it give?
**A.** 36.51%

**Q.** Which INHIBITION does the source give for `CC(=O)N1CCC(NC(C)c2cnn(-c3ccc(F)cc3F)c2C)CC1` (stereo unspecified) here?
**A.** 79.21%

**Q.** Which INHIBITION does the source give for `CNc1nc(C2CCCN2C(C)=O)nc2c1CN(CCO)CC2` (stereo unspecified) here?
**A.** -0.83%

**Q.** Which INHIBITION does the source give for `Cc1cc(C2CCCN(C(=O)CCc3cscn3)C2)n[nH]1` (stereo unspecified) here?
**A.** -0.13%

**Q.** Which INHIBITION does the source give for `CC(C)n1cnnc1C1CCCN(S(=O)(=O)CCCF)C1` (stereo unspecified) here?
**A.** -33.29%

**Q.** For `CCn1nc(C)c(-c2cncn2Cc2ccccc2CN(C)C)c1C`, which INHIBITION is on record?
**A.** 17.29%

**Q.** `Cc1ncc(CN(C)C(=O)Nc2cccc(N3CCNC3=O)c2)s1` was tested. Which INHIBITION did it give?
**A.** -82.26%

**Q.** Which INHIBITION does the source give for `CCC(CC)NC(=O)c1ccc2c(c1)C(c1nc[nH]n1)CN2S(C)(=O)=O` (stereo unspecified) here?
**A.** 36.34%

**Q.** Which INHIBITION does the source give for `COc1ccc(F)cc1C(=O)C1CCCN(Cc2cnc(C)s2)C1` (stereo unspecified) here?
**A.** 72.49%

**Q.** `O=C(NC[C@H]1OC[C@@H]2CN(Cc3ccco3)CC[C@@H]21)c1cccnc1` was tested. Which INHIBITION did it give?
**A.** -36.8%

**Q.** Which INHIBITION does the source give for `CCC1(c2ccc(NS(=O)(=O)c3cccs3)cc2)CCC(=O)NC1=O` (stereo unspecified) here?
**A.** -13.33%

**Q.** With `CC(NC(=O)CCCc1nc(C(C)(C)C)no1)c1nnc2n1CCC2` (stereo unspecified) as the molecule, how does the INHIBITION read?
**A.** 19.04%

**Q.** `Cc1ccc(N2C[C@H]3CCN(Cc4ccncc4)C[C@H]3C2)nn1` was tested. Which INHIBITION did it give?
**A.** 16.63%

**Q.** How did the INHIBITION turn out when `Cc1cc(C)c2nc(CN3CCC(CN)CC3)cc(O)c2c1` was run?
**A.** 51.19%

**Q.** Which INHIBITION does the source give for `O=C(CCCc1ccccn1)NCC(O)c1c(F)cccc1F` (stereo unspecified) here?
**A.** 17.98%

**Q.** `CN1CCOC(CNCc2cnc(C(C)(C)C)s2)C1` (stereo unspecified) was tested. Which INHIBITION did it give?
**A.** 11.01%

**Q.** With `CC(C)N1CCO[C@H]2CN(C(=O)Cc3cccs3)C[C@H]21` as the molecule, how does the INHIBITION read?
**A.** 9.87%

**Q.** `Cc1ccc(Cl)cc1NC(=O)C1CSc2ncc(C)c(=O)n2C1` (stereo unspecified) was tested. Which INHIBITION did it give?
**A.** 61.06%

**Q.** `CN(C)c1nc2c(c(N(C)C)n1)CCN(C(=O)CN1C[C@H]3CC[C@@H]1C3)C2` was tested. Which INHIBITION did it give?
**A.** -34.98%

**Q.** Which INHIBITION does the source give for `O=C(c1cccnc1O)N(Cc1ccsc1)CC1CCCO1` (stereo unspecified) here?
**A.** -85.83%

**Q.** With `c1cc(CN2CCOCC3(C2)CN(Cc2nccs2)CCO3)ccn1` (stereo unspecified) as the molecule, how does the INHIBITION read?
**A.** 24.93%

**Q.** With `CCO[C@H]1CO[C@@]2(CCCN(S(=O)(=O)c3cccnc3)C2)C1` as the molecule, how does the INHIBITION read?
**A.** 50.35%

**Q.** With `Cc1cc(CN2CCC(CNC(=O)c3ccc(C#N)cc3)C2)[nH]n1` (stereo unspecified) as the molecule, how does the INHIBITION read?
**A.** 39.57%

**Q.** `Cc1ccc(CNC(=O)CCNS(C)(=O)=O)cc1` was tested. Which INHIBITION did it give?
**A.** 13.36%

**Q.** Which INHIBITION does the source give for `CN(CC1COCCO1)c1ncnc2cc(F)ccc12` (stereo unspecified) here?
**A.** 22.62%

**Q.** Which INHIBITION does the source give for `F[C@@H]1CN(CC2CC2)C[C@@H]1OCc1nc2cnccc2[nH]1` here?
**A.** 25.94%

**Q.** For `Cn1cc(-c2csc(N3CCOCC3)n2)cn1`, which INHIBITION is on record?
**A.** 13.35%

**Q.** `CSCc1nc(CCNC(=O)C(N)c2c(C)n[nH]c2C)cs1` (stereo unspecified) was tested. Which INHIBITION did it give?
**A.** -4.29%

**Q.** How did the INHIBITION turn out when `Cc1cc(=O)[nH]c(NCCNC(=O)c2ccccc2N2CCCC2)n1` was run?
**A.** 41.14%

**Q.** How did the INHIBITION turn out when `CNC(=O)COC(=O)c1cccc(-n2ccc(C(F)(F)F)n2)c1` was run?
**A.** 10.31%

**Q.** For `COCc1nnc(-c2cccc(C(=O)OC(C)C)c2)o1`, which INHIBITION is on record?
**A.** 33.9%

**Q.** For `CNC(=O)c1cc2c(nc1NC(C)C)CCNCC2`, which INHIBITION is on record?
**A.** -9.98%

**Q.** `Cc1nc(CN2CCCC(NCc3cccc4ccccc34)C2)no1` (stereo unspecified) was tested. Which INHIBITION did it give?
**A.** 29.54%

**Q.** How did the INHIBITION turn out when `CC(NC(=O)NCc1cccnc1N(C)C)c1ccc(F)cc1` (stereo unspecified) was run?
**A.** 59.21%

**Q.** `Cc1cc(CN2CCc3nc(C(C)C)nc(O)c3CC2)c(C)s1` was tested. Which INHIBITION did it give?
**A.** 23.7%

**Q.** How did the INHIBITION turn out when `CN1CCN(C(=O)C[C@@H]2COC[C@H]3CN(c4ccncn4)C[C@@H]23)CC1` was run?
**A.** -69.07%

**Q.** Which INHIBITION does the source give for `Cc1csc(C(=O)N2CC(S(=O)(=O)C3CCCCC3)C2)c1` here?
**A.** -15.37%

**Q.** With `CCCn1cc(CNCC(c2ccc(C)s2)N2CCOCC2)cn1` (stereo unspecified) as the molecule, how does the INHIBITION read?
**A.** 10.46%

**Q.** With `O=C(Nc1cnn(CCN2CCOCC2)c1)c1cc(F)ccc1F` as the molecule, how does the INHIBITION read?
**A.** 53.03%

**Q.** How did the INHIBITION turn out when `CN1CC2(CCN(S(=O)(=O)C3CC3)CC2)c2ccccc21` was run?
**A.** 13.26%

**Q.** With `CN1CCN(C)C2(CCN(Cc3ccc(C4CCCCO4)o3)CC2)C1` (stereo unspecified) as the molecule, how does the INHIBITION read?
**A.** -6.27%

**Q.** Which INHIBITION does the source give for `c1cnn(CC2CCCN2c2ncnc3ccsc23)c1` (stereo unspecified) here?
**A.** -16.42%

**Q.** With `CCC(C)Oc1cc(C(=O)Nc2nc(C)ns2)ccn1` (stereo unspecified) as the molecule, how does the INHIBITION read?
**A.** 52.98%

**Q.** Which INHIBITION does the source give for `CCc1nc2ccccc2c(=O)n1CC1(O)CCN(CC(=O)OC)CC1` here?
**A.** 28.64%

**Q.** Which INHIBITION does the source give for `COc1cc2[nH]c(=O)c(CN3CCC[C@H]3CO)cc2c(OC)c1OC` here?
**A.** 63.1%

**Q.** Which INHIBITION does the source give for `Cc1cnn(CC2CCCN2C(=O)CCc2ccncc2)c1` (stereo unspecified) here?
**A.** -5.39%

**Q.** With `CC(C)(C)C(NC(=O)CCS(C)(=O)=O)c1ccc(F)cc1F` (stereo unspecified) as the molecule, how does the INHIBITION read?
**A.** 41.84%

**Q.** How did the INHIBITION turn out when `Cc1nc(C)n(CC2CCCCN2CC(=O)Nc2c(C)n[nH]c2C)n1` (stereo unspecified) was run?
**A.** -91.52%

**Q.** For `N#Cc1ccccc1N1CC2(CCCCN2CC2CC2)CC1=O` (stereo unspecified), which INHIBITION is on record?
**A.** -47.71%

**Q.** How did the INHIBITION turn out when `O=C1[C@H]2CN(CC3CC3)C[C@H]2CN1Cc1cccc(F)c1` was run?
**A.** 26.52%

**Q.** Which INHIBITION does the source give for `CCCn1nccc1NC(=O)CN1CCc2c(nc(C3CC3)n2C)C1` here?
**A.** 49.6%

**Q.** With `O=C(NC1CC1)N1C[C@H]2CN(c3ccccc3)C(=O)[C@H]2C1` as the molecule, how does the INHIBITION read?
**A.** -0.9%

**Q.** How did the INHIBITION turn out when `CC(=O)c1c(C)nn(CC(=O)Nc2ccc(F)cc2)c1C` was run?
**A.** -16.43%

**Q.** How did the INHIBITION turn out when `Cc1ccc(CN(CCCn2ccnc2)Cc2c(F)cccc2F)s1` was run?
**A.** 36.26%

**Q.** How did the INHIBITION turn out when `CCOC(=O)CC(C)Nc1nc(C2CCCC2)nc2c1cnn2C` (stereo unspecified) was run?
**A.** 57.64%
